{"source": "PubChem BioAssay AID588324", "about": "(National Center for Advancing Translational Sciences (NCATS), 2011)", "note": "Results filed as inconclusive are left out. Values without a mark were called inactive. Activity calls are given as the source filed them. Calls follow the shape of the dose curve; as a rule, active = well fitted inhibition curve with a large enough effect; inconclusive = small, poorly fitted or top-dose-only effect; inactive = flat fitted curve, though single readings scatter."}
{"system": "Trypanosoma cruzi 6-phosphofructokinase", "assay": "Confirmatory Assay to Find Inhibitors of T. brucei phosphofructokinase: Counter Screen against T cruzi PFK", "settings": "ADP-Glo luminescence, 45 min; series mostly up to 57.5 µM; activity, negative = inhibition: at the top concentration", "source_text": "Various species of the protozoan family Trypanosomatidae are responsible for a range of serious human diseases in tropical and subtropical areas of the world. […] Many of the disorders caused by trypanosomatids are fatal if left untreated, but most currently used drugs are inefficient and toxic. […] Oxidative metabolism involving the mitochondrial tricarboxylic acid cycle and oxidative phosphorylation are repressed in these parasites, and recent RNA interference (RNAi) experiments have shown that even partial depletion of certain individual glycolytic enzymes can lead to the death of cultured parasites. One such glycolytic enzyme, phosphofructokinase (PFK), catalyzes the formation of fructose-1,6-bisphosphate (F1,6BP) and ADP from fructose-6-phosphate (F6P) and ATP, and in many metabolic circumstances makes an important contribution to the control of flux through the glycolytic pathway. As a specific glycolytic target, PFK is particularly attractive as it catalyzes the first irreversible step in glycolysis, and structural and kinetic studies have shown very substantial and essential differences from corresponding host enzymes, allowing for the discovery of parasite-selective inhibitors. Confirmed qHTS active compounds were tested against T cruzi PFK. A luminescent biochemical assay was performed that used luciferase-based nucleotide detection (ADP-Glo, Promega) to examine the effect of identified actives against another trypanosomal isoform of PFK, namely Trypansoma cruzi, for target specificity. The assay is identical in concept to the T. brucei PFK qHTS assay, but instead uses the T. cruzi isoform of PFK (expressed and purified by U. of Edinburgh). NIH Molecular Libraries Probe Production Network [MLPCN] NIH Chemical Genomics Center [NCGC] Grant: 1 R03 MH092153-01 PI Name: Malcolm Walkinshaw, University of Edinburgh\nSubstrate buffer was dispensed into white, solid 1536-well plates at 3 uL/well in 0.1M triethanolamine (TEA) buffer, pH 8.0, containing final concentrations of 5 mM MgCl2, 0.01% Tween20, 0.6mM fructose-6-phosphate (F6P) and 0.1mM ATP. Then, 23nl of compounds or DMSO were delivered to each well using a pin tool. One uL of T. cruzi PFK (0.1M TEA, 0.01% Tween20, 0.1% bovine serum albumin (BSA) and […] PFK, final concentrations) was then dispensed, and plates were incubated at room temperature for 45 min. The luminescent detection reagent, ADP-Glo (Promega), was then added in two steps: the first reagent, ADP-Glo (which converts remaining uncatalyzed ATP), was added at 2.5uL/well and incubated for ten minutes at room temperature, and the second component, Kinase Detection reagent (which converts ADP to ATP as a substrate for luciferase-based luminescence), was added immediately after at 5uL/well, followed by one final ten minute room temperature incubation. The plates were measured on a ViewLux plate reader for luminescent signal using a clear filter with a one second exposure. The %Activity was determined from the corrected luminescence values. 1x (1.25nM) and 0x PFK enzyme controls (untreated) were included to normalize %Activity of identified inhibitors; 0x enzyme values corresponded to 100%Activity (full inhibition), while 1x PFK enzyme values were used to normalize 0% Activity (no inhibition).", "units": {"activity, negative = inhibition": "%"}}
{"compound": "Cc1cc(NS(=O)(=O)c2ccc(NC(=O)Cc3ccc(Cl)cc3)cc2)no1", "Potency": "1.46 µM (active)"}
{"compound": "Cc1cc(N[S+](=O)([O-])c2ccc3cc(NC(=O)Cc4ccc(Cl)c(Cl)c4)ccc3c2)no1", "Potency": "4.61 µM (active)"}
{"compound": "Cc1cc(NC(=O)c2csc(NC(=O)Cc3ccc(Cl)c(Cl)c3)n2)no1", "activity, negative = inhibition": -18.8}
{"compound": "Cc1cc(NS(=O)(=O)c2ccc(NC(=O)Cc3ccc(Cl)c(Cl)c3)cc2)on1", "Potency": "0.231 µM (active)"}
{"compound": "Cc1cc(NS(=O)(=O)c2ccc(NC(=O)Cc3ccc(Cl)c(Cl)c3)cc2)n(C)n1", "Potency": "1.16 µM (active)"}
{"compound": "CN(C)c1cccc(NS(=O)(=O)c2ccc(NC(=O)Cc3ccc(Cl)c(Cl)c3)cc2)c1", "Potency": "11.6 µM (active)"}
{"compound": "Cc1cc(N[S+](=O)([O-])c2ccc(NC(=O)Cc3ccc(Cl)nc3)cc2)no1", "Potency": "20.6 µM (active)"}
{"compound": "O=C(Cc1ccc(Cl)c(Cl)c1)Nc1ccc(S(=O)(=O)Nc2cccc(C(=O)O)c2)cc1", "Potency": "0.58 µM (active)"}
{"compound": "Cc1cc(NS(=O)(=O)c2ccc(NC(=O)Cc3ccc(Cl)c(F)c3)cc2)no1", "Potency": "0.651 µM (active)"}
{"compound": "Cc1cc(NC(=O)c2ccc(NC(=O)Cc3ccc(Cl)c(Cl)c3)cc2)no1", "activity, negative = inhibition": -18.9}
{"compound": "Cc1cc(NS(=O)(=O)Cc2ccc(NC(=O)Cc3ccc(Cl)c(Cl)c3)cc2)no1", "Potency": "3.26 µM (active)"}
{"compound": "Cc1cc(N(C)S(=O)(=O)c2ccc(NC(=O)Cc3ccc(Cl)c(Cl)c3)cc2)no1", "Potency": "2.06 µM (active)"}
{"compound": "Cc1cc(NS(=O)(=O)c2ccc(N(C)C(=O)Cc3ccc(Cl)c(Cl)c3)cc2)no1", "Potency": "1.3 µM (active)"}
{"compound": "O=C(Cc1ccc(Cl)c(Cl)c1)Nc1ccc(S(=O)(=O)Nc2cccc(O)c2)cc1", "Potency": "1.63 µM (active)"}
{"compound": "Cc1cc(NS(=O)(=O)c2ccc(NS(=O)(=O)Cc3ccc(Cl)c(Cl)c3)cc2)no1", "activity, negative = inhibition": -20.8}
{"compound": "O=C(Cc1ccc(Cl)c(Cl)c1)Nc1ccc(S(=O)(=O)O)cc1", "Potency": "0.461 µM (active)"}
{"compound": "COc1ccc(CC(=O)Nc2ccc(S(=O)(=O)Nc3cc(C)on3)cc2)cc1OC", "activity, negative = inhibition": -4.76}
{"compound": "O=C(Cc1ccc(Cl)c(Cl)c1)Nc1ccc(S(=O)(=O)Nc2ccccc2)cc1", "Potency": "16.3 µM (active)"}
{"compound": "Cc1cc(NS(=O)(=O)c2ccc(NC(=O)Cc3cccc(Cl)c3)cc2)no1", "Potency": "2.59 µM (active)"}
{"compound": "Cc1cc(NS(=O)(=O)CCNC(=O)Cc2ccc(Cl)c(Cl)c2)no1", "Potency": "16.3 µM (active)"}
{"compound": "Cc1cc(NS(=O)(=O)c2ccc(NCCc3ccc(Cl)c(Cl)c3)cc2)no1", "Potency": "16.3 µM (active)"}
{"compound": "Cc1cc(NS(=O)(=O)c2ccc(NC(=O)Cc3ccc(Cl)cc3Cl)cc2)no1", "Potency": "14.6 µM (active)"}
{"compound": "Cc1cc(NS(=O)(=O)c2ccc(NC(=O)Cc3ccc(Cl)c(Cl)c3)cc2)no1", "Potency": "0.231 µM (active)"}
{"compound": "O=C(Cc1ccc(Cl)c(Cl)c1)Nc1ccc(S(=O)(=O)Nc2ccc(C(=O)O)cc2)cc1", "Potency": "0.291 µM (active)"}
{"compound": "Cc1cc(NS(=O)(=O)c2ccc(NC(=O)Cc3ccc(C)c(F)c3)cc2)no1", "Potency": "4.61 µM (active)"}
{"compound": "Cc1cc(NS(=O)(=O)c2cccc(NC(=O)Cc3ccc(Cl)c(Cl)c3)c2)no1", "Potency": "16.3 µM (active)"}
{"compound": "Cc1cc(NS(=O)(=O)c2ccc(NC(=O)Cc3ccc4ccccc4c3)cc2)no1", "Potency": "1.83 µM (active)"}
{"compound": "O=C(Cc1ccc(Cl)c(Cl)c1)Nc1ccc(S(=O)(=O)Nc2ccn[nH]2)cc1", "Potency": "0.73 µM (active)"}
{"compound": "Cc1cc(NS(=O)(=O)c2ccc(NC(=O)CCc3ccc(Cl)c(Cl)c3)cc2)no1", "Potency": "6.51 µM (active)"}
{"compound": "CCOC(=O)c1cccc(NS(=O)(=O)c2ccc(NC(=O)Cc3ccc(Cl)c(Cl)c3)cc2)c1", "activity, negative = inhibition": -18}
{"compound": "O=C(Cc1ccc(Cl)c(Cl)c1)Nc1ccc(S(=O)(=O)Nc2ccon2)cc1", "Potency": "0.13 µM (active)"}
{"compound": "Cc1cc(NS(=O)(=O)c2ccc(NC(=O)Cc3ccc(C)c(C)c3)cc2)no1", "Potency": "6.51 µM (active)"}
{"compound": "Cc1cc(NS(=O)(=O)c2ccc(C(=O)NCc3ccc(Cl)c(Cl)c3)cc2)no1", "Potency": "2.91 µM (active)"}
{"compound": "O=C(Cc1ccc(Cl)c(Cl)c1)Nc1ccc(S(=O)(=O)Nc2cncnc2)cc1", "Potency": "0.73 µM (active)"}
{"compound": "Cc1cc(NS(=O)(=O)c2ccc(NC(=O)Cc3ccc(Cl)c(C(F)(F)F)c3)cc2)no1", "Potency": "0.919 µM (active)"}
